Test results: the supplement of paper PMC6555819

What follows are sequences tested on VDR:RXRa (NR concentration 270 nM, RXRa partner concentration 90 nM) (assay: PBM binding z-score (relative to random genomic background probes); higher = stronger binding; sequences stand for … in GC…GCGATTGACAGCGTAGAATGAAGG).
Protocol: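 Protein-binding microarray (Agilent 4x180K custom design, double-stranded 60-nt probes: 5' GC cap, 34-nt variable region, 24-nt constant primer region; full probe sequence given). Purified or IVT nuclear receptor:RXRα heterodimers (3:1 NR:RXRα, mostly 270:90 nM) or homodimers were incubated for 1 h in PBS with 2% milk and no ligand, then detected with Alexa488 antibodies. Fluorescence from o1-orientation probes (~5 replicates averaged) was converted to z-scores against 500 random hg19 background probes. Variable regions are seed direct-repeat (DR0–DR5) sites, all their single-nucleotide variants and half-site ablations.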
For CGTCAGAGTTCAACTAAGGTAACGTAAAGCACGC, the PBM binding z-score was 5.28. CGTCAGAGTTCAAGGTAACGTAACAGAAAGCAGC showed a PBM binding z-score of 4.23. CCTCCTAGGTCATGGTCAGCTAATCTACAGTATG was tested, and the PBM binding z-score was 1.93. Work on TCTTGTAGATCAACAGGAGGTTAGGAAAGATCGA yielded a PBM binding z-score of 0.0401. TCTTGTAGATCAGCAAGTTAAGAAAGCTGGCCAA showed a PBM binding z-score of 0.28. TGTCATAGTTCAAAGGTAACGTAAGTATCCACAC showed a PBM binding z-score of 2.96. ATCGAAAGGTCGAGGTGAGTCTAGAGAAAGGGAA showed a PBM binding z-score of 3.21. Work on CCTCAGAGGACAGAAGGTCAGAGCTGTCCGCTTT yielded a PBM binding z-score of 1.07. In the case of CCTACTGGGCCAAAAAGGTCATTGACGCCGATAA, the PBM binding z-score was 4.36. TTTCGGAGGACACGAAGGTCAGAGCTTTCCAGAG showed a PBM binding z-score of 2.47. CTACCAAGGTGAACAAGGTCGTTGATTACTATTC gave a PBM binding z-score of 5.95. With ATATGTAGGTTACATCCAGGTCATTCAGGCTATG the PBM binding z-score was 4.11. For TTACCAAGGTGAAAGGTCGTAGATGCACGCCTTG, the PBM binding z-score was 3.04. TCTCGGAGGACAAGAAAGGTCAGAGCTCGACATC gave a PBM binding z-score of 2.67. ACTATTAGTTGAGACGAGGGCAACCGGTAGGTTG showed a PBM binding z-score of 0.837. With TATACAGGGTCAAAGGACAGAGTACGAATGTCGA the PBM binding z-score was 4.6. In the case of CCTAGTTGGTCAGGAGGTCACTCACCGGATATGA, the PBM binding z-score was 3.4. With CATACTAGGTCACCGGAAGGTCAAAGTCCGCATG the PBM binding z-score was 6.08. GATGCTAGGTCAGGTTGGTCAGCTAACGGGTACG showed a PBM binding z-score of 0.88. TCTAGTTGGTCACGGAGGTCTCACACGACGGGTA showed a PBM binding z-score of 1.65. GCAGATAGGTAATACAAGGTGAAAGTCCGATTGT gave a PBM binding z-score of 0.13. CCGACTGGGGCATAAGGTGACCATAAGCCAGCCC gave a PBM binding z-score of -0.42. TCATATAGGTAAACAGGTGAAAATCCGTAAGTTA showed a PBM binding z-score of 1.39. CTACCAAGGTAAACAAGGTCGTTGATTACTATTC was tested, and the PBM binding z-score was 4.73. In the case of TATGCAGGGTCAAAGGCCAGAGTACGAATGTCGA, the PBM binding z-score was 4.61. ACTAGCAGGACAAGTTTGGGTCACTCAAACAAAG gave a PBM binding z-score of 0.698. With GCGACTGGGGCTTCAGCAGGTTACCATAACTTAA the PBM binding z-score was -0.361. For TTACCAGGGTGAGCTGAGGTCGTTGATCCAACTC, the PBM binding z-score was 4.58. Sequence ACTAGCAGGCCATGGGTCACTCAAGATTAGTCCG has a PBM binding z-score of 0.6. In the case of CCGAGTAGGTTATGGAGCATTCAGGCAACGGTGA, the PBM binding z-score was -0.239. Work on AGACTGAGGTTACCAAAGATCAGGGAAACGCTTG yielded a PBM binding z-score of 1.13. GCGACTGGGGCAAAGCAGGTTAACATAAGGTTGG gave a PBM binding z-score of 0.364. CCGAGTAGGTTATGGGGGATTCAGGCAACGGTGA showed a PBM binding z-score of 1.45. TCGAGTAGGTTACCAATGGGGCATTAAGCTTTCT gave a PBM binding z-score of 0.0667. For CCTTACGGGTCACTCGAGGTTATAGCATCGGAGT, the PBM binding z-score was 5.11. In the case of TCTCGTAGATCAATAGAGGTTAAGAAAGTGCGCT, the PBM binding z-score was 1.68. In the case of CCTGTTAGGTCATGGTCAGCTAATCTACAGTATG, the PBM binding z-score was 2.02. In the case of CGTCCAAGGCCAAGGTCAGTGAAAGAGACTCGAA, the PBM binding z-score was 1.15. TTACCAAGGTGAGCTGAGGTCATTGATCCAACTC showed a PBM binding z-score of 5.79. CCTACTGAGCCATCAGGTCATTGATATCAACGTT showed a PBM binding z-score of 2.15.
